# Measured values reported in PubChem BioAssay.
# Activity calls are given as the source filed them.
# Tests used:
# [1] = test system: PRMT1 (protein arginine N-methyltransferase 1); assay: small molecules binding arginine methyltransferase PRMT1 – biochemical, small-molecule microarray, 635 nm fluorescence, primary screen (AID 1088); details: higher = more signal;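 note: binding of Prmt1 protein to compounds spotted on small-molecule microarray slides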
# [2] = growth effects on S. cerevisiae YJM789 – YJM789 clinical isolate, OD600, 24 h, basal, primary screen (AID 1089); details: higher = more signal, called active from +8 up or from −8 down;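 note: growth of clinical yeast isolate S. cerevisiae YJM 789 seeded 1000 cells per well; test concentration not given here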
# [3] = S. pombe growth modifiers, basal conditions – strain 972, OD600, 24 h, no modulator, primary screen (AID 1090);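 note: basal condition with compound alone and no growth modifier present; test concentration not given here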; details: S. pombe 972 growth, higher = more signal, called active from +8 up or from −8 down
# [4] = budding yeast growth modifiers under rapamycin – strain BY4716, OD600, 96 h, primary screen (AID 1091); note: test concentration not given here; details: S. cerevisiae BY4716 + rapamycin, higher = more signal, called active from +8 up or from −8 down
# [5] = target: Torsin-1A-interacting protein 2 (Homo sapiens) (UniProt Q8NFQ8); assay: small molecules binding lysate-expressed LULL1 – cell lysate, human LULL1 lysate, 635/667 nm fluorescence, primary screen (AID 1092); details: small-molecule microarray, hLULL1 lysate binding, 635 nm fluorescence; higher = more signal;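 note: probe is lysate of COS7 cells overexpressing human LULL1; score merges per-feature 667 nm fluorescence with signal-to-noise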
# [6] = optical density change of DRC41 E. coli – strain DRC41, OD650, 24 h, E. coli filamentation project, primary screen (AID 1093);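 note: MC1000 strain lacking acrAB efflux and sulA so SOS filamentation is blocked; test concentration not given here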; details: E. coli DRC41 growth, higher = more signal, called active from +8 up or from −8 down
# [7] = probe aLefty2 binding to arrayed compounds – biochemical, biotinylated probe, 635/667 nm fluorescence, primary screen (AID 1094); details: small-molecule microarray, higher = more signal;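 note: score merges spot fluorescence near 667 nm with spot signal-to-noise ratio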
# [8] = test system: Noggin (protein binding on small-molecule microarray); assay: small molecules binding Noggin protein – biochemical, 635/667 nm fluorescence, primary screen (AID 1095); details: 635 nm fluorescence, higher = more signal;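 note: score merges 667 nm feature fluorescence with signal to noise over triplicate slides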
# [9] = target: Neurogenic locus notch homolog protein 3 (Homo sapiens) (UniProt Q9UM47); assay: small molecules binding NOTCH3 protein – biochemical, 635/667 nm fluorescence, primary screen (AID 1096); details: small-molecule microarray, 635 nm fluorescence, higher = more signal
# [10] = probe aEGFR binding to arrayed compounds – biochemical, biotinylated probe, 635/667 nm fluorescence, primary screen (AID 1097); details: small-molecule microarray, higher = more signal;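 note: probe is a biotinylated anti-EGFR antibody binding compounds printed on slides; score combines fluorescence near 667 nm and signal to noise of each spot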
# [11] = test system: Plasmodium falciparum Sir2 (PF13_0152, Sir2A); assay: Plasmodium falciparum Sir2A binding compounds – biochemical, small-molecule microarray, 635 nm fluorescence, primary screen (AID 1098); details: fluorescence 635 nm, higher = more signal;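 note: score merges spot fluorescence intensity with its signal-to-noise ratio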
# [12] = probe aDKK1 binding to arrayed compounds – biochemical, biotinylated probe, 635/667 nm fluorescence, primary screen (AID 1099); details: small-molecule microarray, higher = more signal;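 note: score merges 667nm spot fluorescence with signal to noise across triplicate slides; reference of the scale not given here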
# [13] = probe aCHRDL2 binding to arrayed compounds – biochemical, biotinylated probe, 635/667 nm fluorescence, primary screen (AID 1100); details: small-molecule microarray, higher = more signal
# [14] = change in splice reporter luminescence, either direction, cell-based, HEK293, spliceosome inhibition project, primary screen (AID 1101); details: HEK293 splicing luciferase reporter, 24 h, higher = more signal, called active from +8 up or from −8 down;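 note: HEK293 cells carrying a splicing-competent luciferase reporter gene; test concentration not given here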
# [15] = target: Fibroblast growth factor 10 (Homo sapiens) (UniProt O15520); assay: compounds binding fibroblast growth factor 10 – biochemical, small-molecule microarray, 635 nm fluorescence, primary screen (AID 1102); details: FGF10 binding, fluorescence 635 nm, higher = more signal
# [16] = test system: glycogen synthase kinase-3 (GSK3A per assay name; protocol says GSK3B); assay: compounds binding glycogen synthase kinase-3 – biochemical, small-molecule microarray, 635 nm fluorescence, GSK3A, primary screen (AID 1103); details: fluorescence 635 nm, higher = more signal; note: the record names both GSK3A and GSK3B
# [17] = target: Epidermal growth factor receptor (Homo sapiens) (UniProt P00533); assay: compounds binding epidermal growth factor receptor – biochemical, small-molecule microarray, 635 nm fluorescence, primary screen (AID 1104); details: EGFR binding, higher = more signal;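 note: score merges 667 nm emission intensity with spot signal to noise over triplicate slides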
# [18] = target: Follistatin-related protein 3 (Homo sapiens) (UniProt O95633); assay: compounds binding follistatin-related protein 3 – biochemical, small-molecule microarray, 635 nm fluorescence, primary screen (AID 1105); details: FSTL3 binding, higher = more signal;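 note: score merges emission near 667 nm and signal to noise per printed spot across three slides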
# [19] = target: Dickkopf-related protein 1 (Homo sapiens) (UniProt O94907); assay: small molecules binding DKK1 protein – biochemical, small-molecule microarray, 635 nm fluorescence scan, primary screen (AID 1106); details: higher = more signal;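 note: score merges emission near 667 nm with signal to noise over three replicate slides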
# [20] = test system: Inhibin beta A chain (activin A); assay: small molecules binding activin A – biochemical, small-molecule microarray, 635 nm fluorescence scan, primary screen (AID 1107); details: INHBA, higher = more signal;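 note: mouse activin A protein probed at 4.33 µg/mL on printed slides; score merges bound-protein fluorescence near 667 nm with spot signal-to-noise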
# Follistatin-related protein 3 (Homo sapiens), sequence (O95633 whole entry, looked up): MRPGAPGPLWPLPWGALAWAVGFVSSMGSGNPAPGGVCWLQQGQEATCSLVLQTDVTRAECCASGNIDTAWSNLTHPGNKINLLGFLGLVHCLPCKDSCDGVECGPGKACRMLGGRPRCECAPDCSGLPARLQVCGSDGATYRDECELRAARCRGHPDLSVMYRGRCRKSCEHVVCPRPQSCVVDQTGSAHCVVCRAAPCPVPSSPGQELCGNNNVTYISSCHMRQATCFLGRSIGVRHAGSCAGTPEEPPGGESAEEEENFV
# Dickkopf-related protein 1 (Homo sapiens), sequence (O94907 whole entry, looked up): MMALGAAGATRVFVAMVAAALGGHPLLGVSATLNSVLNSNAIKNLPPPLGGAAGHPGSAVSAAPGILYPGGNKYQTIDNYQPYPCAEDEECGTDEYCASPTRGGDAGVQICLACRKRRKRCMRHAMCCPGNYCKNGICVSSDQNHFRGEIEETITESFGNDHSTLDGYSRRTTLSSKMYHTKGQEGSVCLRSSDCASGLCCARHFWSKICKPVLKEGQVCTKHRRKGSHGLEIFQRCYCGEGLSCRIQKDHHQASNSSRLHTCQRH
# Fibroblast growth factor 10 (Homo sapiens), sequence (O15520 whole entry, looked up): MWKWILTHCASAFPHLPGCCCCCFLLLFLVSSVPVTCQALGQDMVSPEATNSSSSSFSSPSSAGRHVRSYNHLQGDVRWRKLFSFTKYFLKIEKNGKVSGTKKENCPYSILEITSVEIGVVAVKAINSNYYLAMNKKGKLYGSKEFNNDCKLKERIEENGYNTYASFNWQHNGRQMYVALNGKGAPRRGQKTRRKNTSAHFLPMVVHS
# Torsin-1A-interacting protein 2 (Homo sapiens), sequence (Q8NFQ8 whole entry, looked up): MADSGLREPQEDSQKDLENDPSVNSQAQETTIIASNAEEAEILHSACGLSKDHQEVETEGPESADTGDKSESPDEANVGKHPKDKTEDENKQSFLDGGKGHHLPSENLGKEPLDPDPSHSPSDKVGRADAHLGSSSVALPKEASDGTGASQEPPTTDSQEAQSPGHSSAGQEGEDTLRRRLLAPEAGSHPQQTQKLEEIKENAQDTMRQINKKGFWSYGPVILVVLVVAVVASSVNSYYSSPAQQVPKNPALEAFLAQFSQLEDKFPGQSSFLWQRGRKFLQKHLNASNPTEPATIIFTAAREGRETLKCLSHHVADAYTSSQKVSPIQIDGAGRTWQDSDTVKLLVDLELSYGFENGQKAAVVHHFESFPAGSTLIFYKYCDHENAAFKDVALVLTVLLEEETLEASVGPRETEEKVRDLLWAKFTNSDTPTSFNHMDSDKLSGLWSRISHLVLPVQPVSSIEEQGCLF
# Neurogenic locus notch homolog protein 3 (Homo sapiens), sequence (Q9UM47 whole entry, looked up): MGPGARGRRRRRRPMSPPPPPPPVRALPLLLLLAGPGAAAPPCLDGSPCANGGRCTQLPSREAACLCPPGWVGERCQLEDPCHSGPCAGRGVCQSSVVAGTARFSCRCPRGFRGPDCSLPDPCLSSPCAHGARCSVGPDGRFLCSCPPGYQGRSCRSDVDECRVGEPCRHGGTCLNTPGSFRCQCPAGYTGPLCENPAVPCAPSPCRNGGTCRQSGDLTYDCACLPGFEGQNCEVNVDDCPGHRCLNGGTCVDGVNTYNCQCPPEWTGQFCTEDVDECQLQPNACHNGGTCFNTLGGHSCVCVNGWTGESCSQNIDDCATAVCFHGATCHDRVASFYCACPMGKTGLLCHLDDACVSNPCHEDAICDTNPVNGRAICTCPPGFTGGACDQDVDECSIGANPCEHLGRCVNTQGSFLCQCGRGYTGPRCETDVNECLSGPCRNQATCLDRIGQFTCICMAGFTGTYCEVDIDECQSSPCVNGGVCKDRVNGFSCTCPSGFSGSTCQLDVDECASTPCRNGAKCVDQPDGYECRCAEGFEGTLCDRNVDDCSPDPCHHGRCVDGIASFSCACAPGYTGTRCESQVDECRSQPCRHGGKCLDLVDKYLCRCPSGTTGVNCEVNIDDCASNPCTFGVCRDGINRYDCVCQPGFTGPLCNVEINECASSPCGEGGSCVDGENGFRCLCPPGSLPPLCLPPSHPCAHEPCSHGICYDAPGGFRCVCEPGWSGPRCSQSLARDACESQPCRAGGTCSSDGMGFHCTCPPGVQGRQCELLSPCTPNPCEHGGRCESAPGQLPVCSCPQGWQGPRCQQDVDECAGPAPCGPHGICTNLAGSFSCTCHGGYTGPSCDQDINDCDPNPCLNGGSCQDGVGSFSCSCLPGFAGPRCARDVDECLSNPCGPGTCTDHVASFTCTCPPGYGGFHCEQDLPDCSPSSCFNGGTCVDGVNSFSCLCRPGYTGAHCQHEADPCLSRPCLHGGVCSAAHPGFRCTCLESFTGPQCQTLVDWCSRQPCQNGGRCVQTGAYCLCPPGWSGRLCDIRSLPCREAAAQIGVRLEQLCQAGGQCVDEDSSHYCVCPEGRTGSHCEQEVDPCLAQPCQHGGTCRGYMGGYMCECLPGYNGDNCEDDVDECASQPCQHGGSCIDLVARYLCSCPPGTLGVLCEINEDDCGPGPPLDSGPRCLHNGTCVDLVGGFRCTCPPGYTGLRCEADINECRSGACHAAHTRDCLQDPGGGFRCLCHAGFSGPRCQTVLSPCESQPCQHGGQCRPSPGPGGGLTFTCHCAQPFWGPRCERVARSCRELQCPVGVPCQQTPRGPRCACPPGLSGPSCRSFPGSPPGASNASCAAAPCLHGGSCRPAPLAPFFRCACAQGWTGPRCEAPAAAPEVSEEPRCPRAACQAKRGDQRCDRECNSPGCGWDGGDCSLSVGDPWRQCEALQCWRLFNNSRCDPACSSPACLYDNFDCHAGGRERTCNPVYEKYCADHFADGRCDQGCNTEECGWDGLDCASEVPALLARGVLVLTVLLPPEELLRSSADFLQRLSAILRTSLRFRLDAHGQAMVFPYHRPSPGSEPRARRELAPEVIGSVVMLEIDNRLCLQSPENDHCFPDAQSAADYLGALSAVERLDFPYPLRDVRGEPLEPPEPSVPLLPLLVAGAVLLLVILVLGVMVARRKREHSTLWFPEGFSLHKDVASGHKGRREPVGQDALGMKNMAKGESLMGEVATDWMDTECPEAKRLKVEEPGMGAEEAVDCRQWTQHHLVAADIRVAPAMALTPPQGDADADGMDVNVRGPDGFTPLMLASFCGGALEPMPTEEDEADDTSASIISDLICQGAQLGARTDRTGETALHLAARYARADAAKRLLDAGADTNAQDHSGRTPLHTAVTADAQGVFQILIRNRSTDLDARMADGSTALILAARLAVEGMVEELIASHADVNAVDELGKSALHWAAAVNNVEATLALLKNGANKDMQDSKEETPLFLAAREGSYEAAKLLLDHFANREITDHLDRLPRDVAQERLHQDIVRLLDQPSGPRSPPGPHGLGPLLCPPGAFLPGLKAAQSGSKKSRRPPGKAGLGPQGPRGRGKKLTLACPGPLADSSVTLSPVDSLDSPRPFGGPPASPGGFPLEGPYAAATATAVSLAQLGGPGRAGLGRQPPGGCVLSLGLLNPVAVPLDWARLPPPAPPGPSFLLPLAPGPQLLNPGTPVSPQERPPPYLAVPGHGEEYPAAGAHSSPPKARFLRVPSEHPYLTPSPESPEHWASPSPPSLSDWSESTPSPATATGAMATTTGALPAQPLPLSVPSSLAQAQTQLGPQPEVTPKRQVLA
# Epidermal growth factor receptor (Homo sapiens), sequence (P00533 whole entry, looked up): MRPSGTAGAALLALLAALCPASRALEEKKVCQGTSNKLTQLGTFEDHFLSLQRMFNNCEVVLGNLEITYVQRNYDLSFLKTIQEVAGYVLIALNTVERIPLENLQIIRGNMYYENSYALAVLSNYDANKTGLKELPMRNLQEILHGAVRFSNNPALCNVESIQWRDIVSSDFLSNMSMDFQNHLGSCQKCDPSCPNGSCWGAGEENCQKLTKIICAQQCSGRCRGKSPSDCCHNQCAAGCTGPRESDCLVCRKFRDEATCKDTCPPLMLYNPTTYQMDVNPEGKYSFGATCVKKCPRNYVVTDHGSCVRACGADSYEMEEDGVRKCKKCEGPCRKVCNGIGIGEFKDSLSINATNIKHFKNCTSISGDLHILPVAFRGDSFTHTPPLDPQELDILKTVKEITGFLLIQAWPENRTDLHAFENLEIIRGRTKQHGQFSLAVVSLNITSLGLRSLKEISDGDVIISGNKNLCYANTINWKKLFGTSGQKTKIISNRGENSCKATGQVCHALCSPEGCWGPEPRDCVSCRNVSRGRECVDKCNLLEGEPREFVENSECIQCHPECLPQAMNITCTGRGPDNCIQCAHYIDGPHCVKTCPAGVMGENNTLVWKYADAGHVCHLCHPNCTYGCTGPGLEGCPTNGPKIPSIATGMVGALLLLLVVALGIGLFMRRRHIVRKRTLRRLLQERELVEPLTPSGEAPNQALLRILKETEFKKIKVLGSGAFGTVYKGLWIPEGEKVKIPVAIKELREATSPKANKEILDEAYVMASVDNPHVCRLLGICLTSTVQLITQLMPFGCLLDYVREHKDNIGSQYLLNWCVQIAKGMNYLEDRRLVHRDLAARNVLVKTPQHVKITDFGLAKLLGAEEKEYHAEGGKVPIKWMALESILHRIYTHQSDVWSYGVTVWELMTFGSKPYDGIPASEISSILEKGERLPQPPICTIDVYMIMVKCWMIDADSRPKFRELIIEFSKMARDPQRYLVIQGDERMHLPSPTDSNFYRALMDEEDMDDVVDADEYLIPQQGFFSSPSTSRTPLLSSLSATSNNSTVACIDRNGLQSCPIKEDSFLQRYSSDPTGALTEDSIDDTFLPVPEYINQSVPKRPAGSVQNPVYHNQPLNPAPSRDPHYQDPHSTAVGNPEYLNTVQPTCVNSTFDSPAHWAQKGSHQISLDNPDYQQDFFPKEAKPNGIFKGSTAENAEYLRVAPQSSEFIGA
SMILES,composite z-score [1],z-score [2],z-score [3],z-score [4],composite z-score [5],z-score [6],composite z-score [7],composite z-score [8],composite z-score [9],composite z-score [10],composite z-score [11],composite z-score [12],composite z-score [13],z-score [14],composite z-score [15],composite z-score [16],composite z-score [17],composite z-score [18],composite z-score [19],composite z-score [20]
CC(CO)N1C(=O)[C@@H]2[C@H]3C(=O)OCC=C[C@H]3OC23C=CCN(c2ccc(Cl)cc2)C(=O)[C@@H]13 (stereo not given in full),-0.421,-0.686 (inactive),-0.244 (inactive),-0.404 (inactive),-0.391,0.612 (inactive),0,-2.26,-1.05,-0.297,1.93,-0.125,0.837,-0.00913 (inactive),-1.59,-0.501,-2.15,-2.43,-1.92,-3.56
[N-]=[N+]=Nc1ccccc1[C@@H]1OC(c2ccc(OCCCO)cc2)=N[C@]1(Cc1ccccc1)C(=O)NCc1ccccc1,1.47,-1.79 (inactive),-0.27 (inactive),3.07 (inactive),3.43,-0.0484 (inactive),0.298,0.849,1.11,0.454,1.57,1.24,1.37,0.459 (inactive),1.02,1.06,0.0762,0.395,0.0944,0.604
COCCOC(=O)N1C(=O)[C@@]2(c3cc(C#Cc4ccc(OC)cc4)ccc31)[C@H](C(=O)NC[C@H](O)c1ccccc1)[C@H]1C(=O)O[C@H](c3ccccc3)[C@H](c3ccccc3)N1[C@@H]2c1ccc(OCCO)cc1,1.54,1.62 (inactive),1.74 (inactive),7.18 (inactive),2.87,1.38 (inactive),-0.0412,1.32,1.04,-0.0532,1.02,-0.0284,0.236,-1.31 (inactive),1.36,1.3,0.384,0.863,0.324,0.269
CCOC(=O)C[C@H]1[C@H](OC(=O)c2ccccc2-c2ccccc2)[C@@H](NC(=O)c2ccccc2)c2cc(OCCCO)ccc2N1C(=O)c1ccccc1,0.0302,-0.0764 (inactive),0.587 (inactive),1.58 (inactive),1.22,-1.11 (inactive),-0.214,0.169,0.243,-0.0726,-0.242,0.0316,-0.375,0.0178 (inactive),0.645,0.459,-0.106,0.284,0.169,0.169
CS(=O)(=O)CCOC(=O)C1=CC(CCCO)=CC(C2CC2)N(Cc2cccc(OC(F)(F)F)c2)C=C1C(=O)OCCS(C)(=O)=O (stereo not given),0.757,-0.725 (inactive),-2.34 (inactive),-1.75 (inactive),2.29,-0.917 (inactive),0.203,-0.0678,0.0213,-0.106,1.09,0.0231,-0.0768,0.155 (inactive),0.039,0.306,-0.0252,0.054,-0.325,0.911
CN1C=C(C(=O)OCCS(C)(=O)=O)C(C(=O)OCCS(C)(=O)=O)=CC(c2ccc(CO)cc2)=CC1c1cccs1 (stereo not given),0.568,0.379 (inactive),-3.74 (inactive),0.148 (inactive),2.01,0.326 (inactive),-0.116,0.484,0.407,-0.0594,0.76,0.162,0.102,0.497 (inactive),0.588,0.499,0.294,0.226,-0.0496,1.47
COc1ccc([Si](C)(C)[C@H]2[C@H](CC(=O)N3Cc4ccccc4C[C@H]3CO)O[C@@]3(C(=O)N(Cc4ccc(N5C(=O)c6cccc7cccc5c67)cc4)c4ccccc43)[C@@H]2C)cc1,1.56,-0.823 (inactive),1.17 (inactive),2.88 (inactive),2.7,0.489 (inactive),-0.178,1.14,1.15,-0.027,0.959,-0.247,-0.0288,-0.91 (inactive),0.884,1.28,0.868,1.31,0.879,0.473
C=C[C@H](C)[C@H](OC(=O)Nc1ccc(OC)cc1)c1ccc(OCCO)cc1,-0.173,0.164 (inactive),-2.2 (inactive),-1.43 (inactive),0.038,2.01 (inactive),-0.129,-1.14,-0.36,-0.216,0.515,-0.115,0.931,-0.921 (inactive),-1.12,-0.78,-2.13,-0.844,-1.28,-0.801
NC(=O)[C@H]1[C@@H]2C(=O)O[C@@H](c3ccccc3)[C@@H](c3ccccc3)N2[C@@H](c2ccc(O)cc2)[C@]12C(=O)Nc1ccccc12,-0.472,0.446 (inactive),-0.732 (inactive),0.659 (inactive),2.99,0.13 (inactive),-0.139,-1.18,-1.03,-0.356,0.845,-0.352,0.561,-0.0764 (inactive),-1.07,-1.69,-1.15,-1.51,-1.34,-1.11
COCCOC(=O)N1C(=O)[C@@]2(c3cc(C#CCC(C(=O)OC)C(=O)OC)ccc31)[C@H](C(=O)NC[C@H](O)c1ccccc1)[C@H]1C(=O)O[C@H](c3ccccc3)[C@H](c3ccccc3)N1[C@@H]2c1ccc(OCCO)cc1,1.56,2.22 (inactive),2.7 (inactive),7 (inactive),2.08,0.6 (inactive),-0.109,1.69,1.04,0.0097,1.18,-0.0002,-0.132,0.28 (inactive),1.04,1.35,0.97,1.09,0.909,0.534
